Compound activity (PubChem BioAssay)
In the library only some 5.8% were active in any assay of this set; here they are far more common.
KB-3-1 cytotox: kills parental KB-3-1 adenocarcinoma cells; Potency, µM (titrated, usually from 46.1 µM), most hits filed as cytotoxic; 400,000 tested, 1.4% active; KB-3-1 viability, CellTiter-Glo ATP luminescence, 72 h; note: % is set by controls: 0 for no effect and ±100 for the full control effect; nearly all actives have a fitted effect of over 60% in size
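KB-3-1 cells, DMEM (no phenol red) + 10% FBS; compound by pin transfer, 72 h, 37 °C. Readout: CellTiter-Glo luminescence after 10 min. Data normalized, curve-fitted.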
12-LOX inh: ALOX12 (human) lipoxygenase inhibition; P18054; purified 12hLO, xylenol orange hydroperoxide absorbance; Potency, µM (top dose mostly 108 µM), for the others: at the highest dose activity change, negative = inhibition, most hits filed as inhibitors; 580,000 tested, 1.1% active; AID 1671190; note: % is set by controls: 0 for no effect and ±100 for the full control effect
Target sequence (P18054 whole entry, looked up): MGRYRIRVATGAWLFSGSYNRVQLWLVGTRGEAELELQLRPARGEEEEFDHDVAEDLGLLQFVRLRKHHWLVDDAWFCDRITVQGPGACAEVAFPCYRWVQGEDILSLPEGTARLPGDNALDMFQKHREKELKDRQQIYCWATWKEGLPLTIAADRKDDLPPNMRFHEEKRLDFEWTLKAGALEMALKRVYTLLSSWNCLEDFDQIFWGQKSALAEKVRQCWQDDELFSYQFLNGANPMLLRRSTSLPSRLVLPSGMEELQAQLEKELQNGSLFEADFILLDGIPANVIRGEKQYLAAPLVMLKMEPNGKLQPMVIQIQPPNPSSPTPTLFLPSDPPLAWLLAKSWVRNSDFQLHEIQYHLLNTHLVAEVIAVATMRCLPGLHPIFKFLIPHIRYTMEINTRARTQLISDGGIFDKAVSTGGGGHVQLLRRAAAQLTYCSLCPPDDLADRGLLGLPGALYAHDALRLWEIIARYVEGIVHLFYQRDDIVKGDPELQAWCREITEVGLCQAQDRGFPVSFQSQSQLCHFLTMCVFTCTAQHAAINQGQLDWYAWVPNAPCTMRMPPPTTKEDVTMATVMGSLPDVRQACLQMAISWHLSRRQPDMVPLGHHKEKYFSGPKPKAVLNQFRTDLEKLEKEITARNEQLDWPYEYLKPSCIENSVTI
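Hydroperoxide product was detected by ferrous iron/xylenol orange as the 573 to 405 nm absorbance ratio. Arachidonic acid at 40 uM (final) was turned over for 30 min at room temperature by 150 nM human 12hLO, pH 7.0 Hepes buffer, after 15 min compound preincubation.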
MCF10A rereplic: induces DNA re-replication in MCF 10a normal breast cells | MCF 10A DNA re-replication, Hoechst nuclear intensity, 48 h | Potency, µM (doses to about 46.1 µM), for the others: at the top dose activity, positive = re-replication, hits mostly activators | 350,000 tested, 2.9% active | AID 624296; note: % of control where 0% means no effect; nearly all actives have a fitted effect of over 50% in size
KB-V1 MDR tox: kills drug-selected multidrug resistant KB-V1 cells; KB-V1 MDR cells viability, CellTiter-Glo, 72 h; 400,000 tested, 3.4% active; Potency, µM (doses to about 46.1 µM), hits mostly cytotoxic; note: % is set by controls: 0 for no effect and ±100 for the full control effect; nearly all actives have a fitted effect of over 60% in size
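Luminescent ATP read-out (CellTiter-Glo, 10 min) measures survival of drug-selected KB-V1 MDR cells after 72 h, 37 degrees C compound exposure. Medium: phenol-red-free DMEM, 10% FBS. Values from fitted concentration-response curves.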
PINK1 modulator: changes PINK1 expression. PINK1 immunofluorescence, high-content cytometry, 24 h. Potency, µM (highest dose often 76.6 µM), for inactives: at the highest dose activation (PINK1 increase), usual class: activators. 410,000 tested, 0.2% active; active = well fitted activation curve with a large enough effect; inconclusive = small, poorly fitted or top-dose-only effect; cell line not stated here; note: % of control where 0% means no effect; nearly all actives have a fitted effect of over 65% in size
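Stable cell line, 250 cells/well, 12 h attachment; compounds pinned at 5 concentrations, 24 h; CCCP control. Fixed with nuclear dye, primary antibodies 12 h at 10 degrees C, secondary plus cell stain; laser-scanning cytometer read.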
SW480 rereplic: induces DNA re-replication in SW480 colon adenocarcinoma cells | SW480 DNA re-replication, Hoechst DNA content imaging, 48 h | Potency, µM (doses to about 46.1 µM), for inactives: at the highest dose re-replication activation, actives largely listed as activators | AID 624297 | 340,000 tested, 1.8% active; note: % of control where 0% means no effect; nearly all actives have a fitted effect of over 55% in size
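First, 250 cells per well were seeded. Next, compound or vehicle (23 nL) was pinned in, plates sat 48 hr at 37 C. Finally Hoechst was added for 40 min before fluorescence scanning.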
The depositor's hits bear a star; i = inactive; ? = inconclusive; / = no result shown; ! = not confirmed by another sample; [ ] = another dose, or the depositor's remark. Unless noted, calls come from the whole dose curve; as a rule, active = well fitted curve in the direction sought with a large enough effect; inconclusive = small, poorly fitted or top-dose-only effect, or another doubt; inactive = no such curve, though single readings can be large; an effect the other way counts as inactive or inconclusive. Potency is the fitted concentration of half-maximal effect.

SMILES | KB-3-1 cytotox | 12-LOX inh | MCF10A rereplic | KB-V1 MDR tox | PINK1 modulator | SW480 rereplic
COc1ccc(-c2noc(CC3CCN(C(=O)c4cc(Cl)ccc4F)CC3)n2)cc1 | / | 15% | / | / | / | /
CC(C)(C)c1ccc(C(=O)N2CCN(c3ccc(N4CCOCC4)nn3)CC2)cc1 | i | 13% | 0% | ? | 1% | -7%
COC(=O)c1nnn(CC(=O)Nc2ccc(C)cc2Cl)c1C(=O)OC | / | 4% | / | / | / | /
CCN1C(=O)C2(Nc3ccccc3-c3nc4ccccc4n32)c2cc(OC)ccc21 (stereo unspecified) | ? | -18% | 1% | 13µM* | 6% | 1%
CCCc1ccc(C(=O)NNc2ccc(F)cc2)cc1 | ? | 18µM* | ? | i | -1% | 4%
COc1ccc2c(c1)-c1c(ssc1=S)C(C)(C)N2S(=O)(=O)c1ccc(C)cc1 | ? | ? | 5.2µM* | 5.8µM* | 18% | 7.3µM*
CN(CC(=O)Nc1cccc(F)c1)C(=O)CCc1ncc(-c2ccccc2)o1 | / | 1% | / | / | / | /
Cc1ccc(C(=O)CN2/C(=C(\O)c3ccccc3)C(=O)c3ccccc3S2(=O)=O)c(C)c1 | ? | / | ? | 2.3µM* | -1% | ?
c1ccc(-n2nnnc2Sc2ncnc3sc4c(c23)CCCC4)cc1 | i | 0% | 21µM* | i | 0% | ?
COC(=O)c1ccoc1COC(=O)CCc1c(C)c2ccc(OC)cc2oc1=O | / | -58% | / | / | / | /
COCCNC(=O)[C@@H]1CCCN1C(=O)C1CCN(S(=O)(=O)c2ccc(C)cc2)CC1 | i | 5% | 0% | i | 2% | -3%
Cc1ccc(NCc2nc3ccccc3n2CCOc2ccccc2)cc1 | 16µM*! | 1% | 18% | 23µM*! | 1% | 6%
O=C1/C(=C/c2ccccc2[N+](=O)[O-])COc2ccccc21 | i | -10% | ? | i | -2% | -349%[1.84 µM]
Cc1cccc(NC(=S)Nc2cccc(C)n2)n1 | i | 0% | 2% | i | 2% | 1%
CCc1ccc(C(=O)Cn2ncc(Cl)c(Cl)c2=O)cc1 | 7.3µM* | 286% | 5.8µM* | ? | -2% | 7.3µM*
COc1cc(-c2cc(O)c(-c3ccc4ccccc4n3)c(=O)[nH]2)cc(OC)c1OC | ? | -21% | 12µM* | ? | 25% | 21µM*
CC(=O)NCCC(=O)Nc1nc(-c2c[nH]c3ccccc23)cs1 | i | ? | 2% | i | 6% | -11%
O=C(COc1ccc(Cl)cc1)N(Cc1ccccc1)c1ccccn1 | i | -18% | ? | i | -1% | 3%
Cc1oc(-c2ccccc2F)nc1CS(=O)(=O)CC(=O)N1CCN(c2ccc(Cl)cc2)CC1 | 16µM* | 0% | / | i | -1% | /
COc1ccccc1NS(=O)(=O)c1cc(C(=O)N2CCc3sccc3C2)ccc1C | / | -14% | / | / | / | /
COc1cccc(CN(C)CC(=O)Nc2cccc(S(=O)(=O)N(C)c3ccccc3)c2)c1OC | ? | 0% | ? | 2.6µM* | 1% | -2%
O=C(Nc1nn[nH]n1)c1ccc(S(=O)(=O)N2CCCCC2)cc1 | i | -7% | 18% | i | 0% | -5%
Cc1ccc(C(=O)N/N=c2\sc3ccccc3n2C)cc1 | i | 0% | ? | i | -1% | 0.65µM*
CCc1ccc2oc(-c3ccc(OC)cc3)cc(=Nc3c(C)n(C)n(-c4ccccc4)c3=O)c2c1 | ? | ? | ? | 9.2µM* | ? | -55%
O=C(O)Cc1sc(-c2cccnc2)nc1-c1ccc(Br)cc1 | i | 35µM* | 15% | i | 4% | ?
SMILES | KB-3-1 cytotox | 12-LOX inh | MCF10A rereplic | KB-V1 MDR tox | PINK1 modulator | SW480 rereplic
Cc1nc2cc(C(=O)Nc3ccccc3N3CCCC3=O)ccc2n1-c1ccccc1 | / | 11% | / | / | / | /
Clc1ccc(CSc2nncn2-c2ccc3c(c2)OCCO3)cc1 | 13µM* | 75% | 9.2µM* | ? | 4% | 21µM*
CCOc1ccccc1NC(=O)Cc1c[nH]c2ccccc12 | / | -24% | / | / | / | /
CO/N=C1\CCCc2c(C(=O)NN)sc(SC)c21 | i | 72% | 16µM* | i | 11% | ?
S=C(NCCc1ccccc1)N/N=C/c1cccc(Cl)c1Cl | i | 50µM* | ? | i | 6% | -1%
COc1cc(-c2nc3ccccn3c2NCC2CCCO2)ccc1O (stereo unspecified) | i | -10% | -22% | ? | 12%[38.3 µM] | -4%
O/N=C1\CCSc2ccccc21 | / | 21% | / | / | / | /
CC12CC3CC(C)(C1)CC(C(=O)NC(=S)N1CCCCC1)(C3)C2 | i | 25µM* | -8% | i | -1%[38.3 µM] | -4%
COC(=O)c1sccc1NC(=O)c1c(C)c(-c2cccc(Cl)c2)nc2ccccc12 | i | -20% | 13% | 10µM* | 5% | 12%
CC/C(=N\NC(=O)c1c(-c2ccccc2)noc1C)c1ccc(C)o1 | i | 6% | 17% | 13µM* | 4% | 2%
O=C(CSc1nnc(-c2ccc3c(c2)OCO3)o1)Nc1ccc2c(c1)OC1(CCCC1)O2 | / | -2% | / | / | / | /
N#CC1=C(N)NC(=S)C(C(N)=O)C1c1ccc([N+](=O)[O-])cc1 (stereo unspecified) | i | 45µM* | -4% | i | 2% | 0%
Cc1sc2nc(SCC(=O)C(C)(C)C)n(Cc3ccco3)c(=O)c2c1C | ? | -24% | 5.8µM* | 2.6µM* | ? | 5.8µM*
COc1ccc(CNC(=O)NCC2Cn3cccc3C(=O)N2Cc2ccccc2)cc1 (stereo unspecified) | / | -3% | / | / | / | /
CCCC(NC(=O)c1ccc(Cl)nc1)c1ccccc1 (stereo unspecified) | / | -31% | / | / | / | /
Cc1cc(C(=O)NC2CC(C)(C)Cc3c2cnn3-c2ccccc2)n(C)n1 (stereo unspecified) | / | 0% | -2% | / | 3% | 3%
COc1ccccc1C(c1nnnn1CCc1ccccc1)N1CCN(c2ccccc2)CC1 (stereo unspecified) | i | 30% | 6% | i | -1% | 1%
CC(=O)N=c1c(C#N)cc2c(=O)n3ccccc3nc2n1CCCOC(C)C | i | -2% | ? | i | 1% | 16µM*
O=C(c1ccc(F)cc1)N1CCC(CCc2ccc(O)cc2)CC1 | / | 2% | / | / | / | /
CC(C)c1noc(COc2ccc(C(=O)NC3CCCC3)cc2)n1 | / | 22% | / | / | / | /
CCOc1ccc(CCNC(=O)CN2C(=O)COc3ccc(S(=O)(=O)N4CCCCCC4)cc32)cc1 | i | -10% | / | 9.2µM* | 1% | /
CSC(SC)=C(C#N)C(=O)c1ccccc1 | i | 0% | 23µM* | ? | 4% | ?
COc1ccc(NC(=O)c2cnc(SC)nc2C(F)(F)F)c(OC)c1 | / | -2% | / | / | / | /
O=C(COC(=O)c1cccc(S(=O)(=O)NCc2ccccc2)c1)c1ccccc1 | i | 2% | 4% | i | 0% | -3%
Cc1noc(C)c1S(=O)(=O)N(C)C1CCCc2ccccc21 (stereo unspecified) | / | 66%[176 µM] | / | / | / | /
CCCN(CCC)CC(O)Cn1cc(/C=C/C(=O)c2ccc(OCC)cc2)c2ccccc21 (stereo unspecified) | i | ? | / | ? | -6% | /
Cc1cccc(-c2ncc(CN3CCN(C4CCCC4)C(CCO)C3)cn2)c1 (stereo unspecified) | i | 5% | 14% | ? | -1% | ?
Cc1ccc(C(=O)NCc2ccc(N3CCN(C)CC3)cc2)cc1C | i | 396% | 1.6µM* | ? | -4% | 2%
CCOc1ccc2c(c1)OC(c1ccc(C)cc1)(C(F)(F)F)NC2=O (stereo unspecified) | i | -28% | 1.5µM* | 1.3µM* | ? | ?
